Test results as given in PubChem BioAssay.
Some of the results follow. A number with no mark means an inactive call. Activity calls are given as the source filed them.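 The calls were made as follows, unless noted: active = mean inhibition above about 50% in the one-dose retest (limit read from the data); inactive = the rest.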

Assays:
[1] = target: Sentrin-specific protease 8 (Homo sapiens) (UniProt Q96LD8); assay: SENP8 protease inhibitors, retest, confirmation, biochemical, luminescence, single concentration (AID 488912;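 active = mean inhibition across replicates above about 50%, limit read from the data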); conditions: Recombinant SENP8, Z-RLRGG-aminoluciferin luminescence, 60 min; at 12.5 µM; active compounds read high
Sentrin-specific protease 8 (Homo sapiens), sequence (Q96LD8 whole entry, looked up): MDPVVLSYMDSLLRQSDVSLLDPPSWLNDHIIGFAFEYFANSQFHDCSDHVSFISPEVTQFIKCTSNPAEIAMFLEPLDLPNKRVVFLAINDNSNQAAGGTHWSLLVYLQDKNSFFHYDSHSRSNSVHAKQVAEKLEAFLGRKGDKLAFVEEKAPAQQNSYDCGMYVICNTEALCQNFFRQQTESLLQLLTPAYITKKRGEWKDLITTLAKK

[2] = target: Sentrin-specific protease 6 (Homo sapiens) (UniProt Q9GZR1); assay: SENP6 protease inhibitors, confirmation, biochemical, luminescence, single concentration (AID 488915); conditions: recombinant SENP6, Z-RLRGG-aminoluciferin luminescence; at 12.5 µM; active compounds read high
Sentrin-specific protease 6 (Homo sapiens), sequence (Q9GZR1 628-1112 limits assumed): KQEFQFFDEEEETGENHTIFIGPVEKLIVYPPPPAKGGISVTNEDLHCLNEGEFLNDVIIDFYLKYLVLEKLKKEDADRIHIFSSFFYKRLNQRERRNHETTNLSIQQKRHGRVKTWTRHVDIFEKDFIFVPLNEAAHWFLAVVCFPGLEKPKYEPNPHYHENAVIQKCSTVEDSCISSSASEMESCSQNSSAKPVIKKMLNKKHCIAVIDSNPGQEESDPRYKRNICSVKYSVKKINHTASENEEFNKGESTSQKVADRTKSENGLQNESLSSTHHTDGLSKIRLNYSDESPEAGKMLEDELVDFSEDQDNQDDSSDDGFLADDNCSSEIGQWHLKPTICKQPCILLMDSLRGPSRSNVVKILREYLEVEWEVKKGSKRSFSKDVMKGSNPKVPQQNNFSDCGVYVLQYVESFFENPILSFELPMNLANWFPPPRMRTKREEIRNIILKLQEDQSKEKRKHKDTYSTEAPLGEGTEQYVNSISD

[3] = target: Sentrin-specific protease 7 (Homo sapiens) (UniProt Q9BQF6); assay: SENP7 protease inhibitors, retest, confirmation, biochemical, luminescence, single concentration (AID 488917); conditions: recombinant SENP7, Z-RLRGG-aminoluciferin luminescence, 40 min; at 12.5 µM; active compounds read high
Sentrin-specific protease 7 (Homo sapiens), sequence (Q9BQF6 706-1050 limits assumed): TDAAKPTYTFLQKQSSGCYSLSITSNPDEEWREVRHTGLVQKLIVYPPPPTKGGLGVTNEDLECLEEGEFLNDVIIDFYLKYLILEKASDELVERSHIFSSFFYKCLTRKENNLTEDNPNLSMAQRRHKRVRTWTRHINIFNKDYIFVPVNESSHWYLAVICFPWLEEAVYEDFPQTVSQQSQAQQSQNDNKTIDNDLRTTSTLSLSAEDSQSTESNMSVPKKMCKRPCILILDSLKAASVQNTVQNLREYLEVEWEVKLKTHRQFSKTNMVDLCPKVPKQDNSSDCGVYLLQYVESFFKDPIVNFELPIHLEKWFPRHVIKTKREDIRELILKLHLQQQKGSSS

[4] = target: Caspase-3 (Homo sapiens) (UniProt P42574); assay: caspase-3 protease inhibitors, confirmation, selectivity assay for SENP inhibitor project, biochemical, single concentration (AID 488918;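 active = mean inhibition above about 50%, limit read from the data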;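 also: plate controls were enzyme with DMSO for no effect and wells without caspase-3 for full effect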); conditions: purified caspase-3, Z-DEVD-aminoluciferin luminescence, 60 min; at 12.5 µM; active compounds read high
Caspase-3 (Homo sapiens), sequence (P42574 28-227 limits assumed): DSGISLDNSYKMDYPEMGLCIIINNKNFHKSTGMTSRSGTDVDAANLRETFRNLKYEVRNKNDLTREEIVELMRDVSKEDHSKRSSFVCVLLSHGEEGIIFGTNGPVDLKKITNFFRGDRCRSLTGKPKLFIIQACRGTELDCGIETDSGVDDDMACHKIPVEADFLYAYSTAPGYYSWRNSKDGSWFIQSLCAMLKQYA

[5] = luciferase luminescence interference by compounds, confirmation, artefact control for SENP inhibitor project, biochemical, single concentration, SENP8 reaction pre-completed (AID 488919;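 active = mean inhibition above about 50% when retested at one dose, limit read from the data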;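 also: plate controls were DMSO wells with completed reaction for no effect and substrate without enzyme for full effect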); conditions: Pre-incubated SENP8/Z-RLRGG-aminoluciferin, at 12.5 µM, active compounds read high

| SMILES | inhibition [1] | inhibition [2] | inhibition [3] | inhibition [4] | inhibition [5] |
| --- | --- | --- | --- | --- | --- |
| O=C(O)c1ccc2c3c(cccc13)C(=O)N(OS(=O)(=O)c1ccccc1)C2=O | 36.6% | 29.2% | 68.5% (active) | 10.4% | 53.8% (active) |
| COc1ccc(C(CC(=O)c2ccccc2)S(=O)(=O)c2ccccc2)cc1 (stereo not given) | 25% | 33.4% | 30.3% | 9% | 4.7% |
| Brc1ccc(-c2nnc(-c3ccccc3)o2)o1 | 25.1% | 50.8% (active) | 80.1% (active) | 62.9% (active) | 19.1% |
| O=C(ON=C1CCN(S(=O)(=O)c2ccccc2)CC1)c1ccc(Cl)cc1 | 12.5% | 15.5% | 3.4% | 17.7% | -1.9% |
| COc1ccc(CNC(=O)COc2ccccc2C(=O)c2cnn(-c3ccccc3)c2)cc1OC | 77.7% (active) | 76.1% (active) | 89.2% (active) | 61.9% (active) | 65.5% (active) |
| O=C(Nc1ccccc1Cl)Nc1cccc2cccnc12 | 35.6% | 37.2% | 75.2% (active) | 25.9% | 32.6% |
| Cc1cc(NC(=O)Nc2ccccc2[N+](=O)[O-])no1 | 46% | 40.1% | 77.2% (active) | 70.8% (active) | 41.3% |
| O=C(c1ccc(CSc2ccccc2)cc1)N1CCCCCC1 | 57.5% (active) | 57% (active) | 80% (active) | 54.3% (active) | 65.5% (active) |
| Nc1ccccc1/C=N\N=C/c1ccccc1N | 52.9% (active) | 45.3% | 85.6% (active) | 68.3% (active) | 3.9% |
| Cc1ccc(S(=O)(=O)C(C#N)c2nc3ccccc3nc2N2CCCC2)cc1C (stereo not given) | 6.9% | 9.5% | 4.3% | 4.2% | 3% |
| c1ccc2sc(NN=C3CCCC3)nc2c1 | 86.8% (active) | 85.9% (active) | 98.8% (active) | 88% (active) | 15.5% |
| c1ccc(Nc2nc(-c3ccncc3)cs2)nc1 | 84.9% (active) | 85.1% (active) | 97.3% (active) | 84% (active) | 45.3% |
| C1=C(CCNc2ncnc3c2cnn3-c2ccccc2)CCCC1 | 2% | 22% | -1.5% | 39.5% | -4.4% |
| Cc1ccnc(NC(=O)c2ccoc2C)c1 | 85.8% (active) | 88.9% (active) | 97.1% (active) | 95.6% (active) | 80.1% (active) |
| Cc1cccc(/C=N/NC(=O)CNc2cccc3ccccc23)n1 | 13.1% | 12.9% | 3.9% | -0.3% | 1.6% |
| Cc1ccc(NC(=O)c2sccc2C)cc1[N+](=O)[O-] | 78% (active) | 77.5% (active) | 95.7% (active) | 81% (active) | 82.6% (active) |
| CN1C(=O)/C(=C\c2cc(Br)cs2)c2ccccc21 | 27.2% | 42.4% | 23% | 18% | 12.1% |
| Cc1ccc(OC(=O)c2cc3ccccc3o2)cc1 | 50.7% (active) | 51.4% (active) | 90.8% (active) | 46.9% | 64.7% (active) |
| COc1ccc(/C=N/Nc2ccccc2C(=O)O)cc1 | 97.3% (active) | 97.5% (active) | 103% (active) | 96% (active) | 97.6% (active) |
